An excerpt weighted towards active compounds, which were near 3.5% of everything screened.
GPR151 activ – activates the human receptor GPR151; activation, % at 11.2 µM; AID 1508602; 650,000 tested, 1% active; PathHunter beta-arrestin GPR151 cells, luminescence; Q8TDV0; in the data active = activation above about 4.9%
MITF primary – blocks human microphthalmia-associated transcription factor | 650,000 tested, 0.91% active | inhibition, % at 2.6 µM | AID 1259374 | O75030 | AlphaScreen MITF homodimerization, bead proximity signal; in the data active = inhibition above about 50%
FBW7 act – human FBW7 E3 ligase activation, primary screen | Q969H0 | AlphaScreen FBW7–phospho-cyclin E peptide binding, activator screen | normalized activity (activation), % at 26.1 µM | 650,000 tested, 0.13% active | AID 1259310; in the data active = normalized activity above about 1.9%;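 note: purified mutant Fbw7 with reduced substrate affinity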
Target sequence (Q969H0 whole entry, looked up): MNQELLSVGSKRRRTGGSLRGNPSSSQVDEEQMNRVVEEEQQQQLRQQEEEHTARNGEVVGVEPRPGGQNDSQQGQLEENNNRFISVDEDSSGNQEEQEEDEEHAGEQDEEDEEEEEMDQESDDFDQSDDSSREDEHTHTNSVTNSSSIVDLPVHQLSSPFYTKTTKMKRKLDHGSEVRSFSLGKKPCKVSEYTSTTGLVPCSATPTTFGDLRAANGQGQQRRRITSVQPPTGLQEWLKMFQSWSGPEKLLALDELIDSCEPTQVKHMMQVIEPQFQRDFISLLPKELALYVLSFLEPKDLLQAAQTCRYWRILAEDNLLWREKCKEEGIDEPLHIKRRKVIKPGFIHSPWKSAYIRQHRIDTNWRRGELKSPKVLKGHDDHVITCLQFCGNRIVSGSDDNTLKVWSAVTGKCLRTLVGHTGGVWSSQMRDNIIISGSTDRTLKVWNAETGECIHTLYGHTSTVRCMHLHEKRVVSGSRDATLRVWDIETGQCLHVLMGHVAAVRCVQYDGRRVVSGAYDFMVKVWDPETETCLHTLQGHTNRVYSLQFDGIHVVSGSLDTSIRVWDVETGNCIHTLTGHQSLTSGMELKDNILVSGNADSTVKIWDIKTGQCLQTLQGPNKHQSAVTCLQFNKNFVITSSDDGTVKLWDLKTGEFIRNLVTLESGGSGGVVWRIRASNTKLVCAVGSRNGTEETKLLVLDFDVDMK
TEAD-YAP block – TEAD-YAP interaction inhibition. HEK-TIYL cells, TEAD-Gal4/YAP UAS-luciferase luminescence. 640,000 tested, 1.4% active. inhibition, % at 9.12 µM; in the data active = inhibition above about 32%
Numbers stand for hits; – = inactive; · = not tested or not shown.

SMILES | GPR151 activ | MITF primary | FBW7 act | TEAD-YAP block
COC(=O)C1C(=O)NC(SCC(=O)OCc2ccccc2)=C(C#N)C1c1ccccc1[N+](=O)[O-] (stereo unspecified) | – | – | – | –
O=C(NCc1nc2ccccc2[nH]1)c1cccc(-c2ccc(N3CCOCC3)nc2)c1 | – | – | – | 43
COc1ccc(C2=CC(c3cc(OC)c(OC)c(OC)c3)n3ncnc3N2)cc1 (stereo unspecified) | – | – | – | 63.2
COc1ccc(C(=O)NC(c2ccccc2OC)c2cc(Cl)c3cccnc3c2O)cc1 (stereo unspecified) | – | – | – | –
Cc1cc(=O)n(C)c(=O)n1Cc1ccccc1 | – | – | – | –
CCN(CC)c1ccc(C(=O)c2ccc(N(CC)CC)cc2)cc1 | – | – | – | 34
COCCCNCCOCCOc1ccc(C)cc1[N+](=O)[O-] | – | – | – | –
CC1=CC2=NC(=O)/C(=C\c3ccc(OC(C)c4ccccc4)cc3)C(=N)N2O1 (stereo unspecified) | – | – | – | –
O=C(O)c1cccc(NC(=S)N/N=C/c2cc(Cl)ccc2O)c1 | – | 90.8 | – | –
CC1CCCC(NC(=O)CCCn2c(=S)[nH]c3ccsc3c2=O)C1C (stereo unspecified) | – | – | – | –
Cc1c(Cl)cccc1N1C(=O)CSC1c1ccc(F)c(F)c1 (stereo unspecified) | – | – | – | –
O=C(c1cc2ccccc2o1)c1cnc2ccccn12 | – | – | – | 39.5
CC(C)C(NC(=O)c1ccccc1)C(=O)OCC(=O)Nc1sc2c(c1C#N)CCCC2 (stereo unspecified) | – | – | – | –
Clc1ccc(-c2cnc3ccc(NCCc4cccnc4)nn23)cc1 | – | – | – | 52
Cc1ccc(C(=O)CNC(=O)c2ccccc2)cc1 | – | – | – | 65
O=[N+]([O-])c1nn(-c2ccc3c(c2)OCCO3)n(O)c1=Nc1ccccc1 | – | – | – | 89
CCOc1ccccc1OCC(=O)N/N=C(\CCC(=O)O)c1ccccc1 | – | – | – | 59
CC(C)C(CO)Nc1nccn2c(-c3cccc(C(N)=O)c3)cnc12 (stereo unspecified) | – | – | – | –
COc1cccc2cc(C(=O)Nc3ccc(CC(=O)O)cc3)c(=O)oc12 | – | – | – | 71.9
COc1cc(C2C3=C(Nc4ncnn42)c2ccccc2CC3)cc(OC)c1OC (stereo unspecified) | – | – | – | 68.2
O=S(=O)(/N=C(\c1ccc(Cl)cc1)N1CCOCC1)c1ccc(Br)cc1 | – | – | – | –
COc1ccc(C2CC(=O)C3=C(C2)NC(C)=C(C(=O)OCC(C)C)C3c2cccc([N+](=O)[O-])c2)cc1 (stereo unspecified) | – | – | – | –
Cc1nc(C)c(-c2ccc(SCC(=O)Nc3ccc([N+](=O)[O-])cc3)nn2)s1 | – | – | – | 47.4
c1ccc2c(CSc3ncn[nH]3)cccc2c1 | – | – | – | –
COc1cc2c(cc1OC)[C@@H]1C(=O)c3ccc4c(c3O[C@@H]1CO2)C=CC(C)(C)O4 | – | – | – | 69
SMILES | GPR151 activ | MITF primary | FBW7 act | TEAD-YAP block
O=C(c1csc(-c2cc3ccccc3[nH]2)n1)N1CCc2ccccc21 | – | – | – | 40
O=C(N[C@H]1C[C@H]2C(=O)N3CCC[C@@H]3C(=O)N2C1)c1cc(F)ccc1F | – | – | – | –
CCOC(=O)NC(NNC(=Nc1ccc(OC)cc1)C(F)(F)F)(C(F)(F)F)C(F)(F)F | – | – | – | –
CCCc1nn(CC(=O)NCc2nc3ccccc3n2C)c(=O)c2cc3ccsc3n12 | – | – | – | –
COc1ccc(CC2(C)OC(c3ccncc3)=NN2C(C)=O)cc1 (stereo unspecified) | – | – | – | –
COc1ccc(OS(=O)(=O)c2cc(OC)ccc2OC)cc1 | – | – | – | 49.8
CN(Cc1ccccc1)Cc1cccnc1 | – | – | – | –
Cc1cccc(OS(=O)(=O)c2cn(C)c(=O)n(C)c2=O)c1 | – | – | 3.6 | –
O=S(=O)(Cc1ccc(Cl)cc1)N1CCc2ccccc21 | – | – | – | –
Cc1cc(-c2ccc(N=Nc3ccc4c(S(=O)(=O)O)cc(S(=O)(=O)O)c(N)c4c3O)c(C)c2)ccc1N=Nc1ccc2c(S(=O)(=O)O)cc(S(=O)(=O)O)c(N)c2c1O | – | 78 | – | ·
O=C(N/N=C\c1cc(Br)ccc1F)c1ccc(=O)[nH]n1 | – | – | – | –
O=C(NCCc1ccccc1)c1nnc(-c2cccnc2)o1 | – | – | – | –
CCOC(=O)c1[nH]c(C)c(CN(C(C)=O)c2ccc(OCC)cc2)c1C | – | – | – | 52
c1cnc2ccc(Nc3nc(NCc4nc5ccccc5[nH]4)c4ncn(-c5ccsc5)c4n3)cc2c1 | – | – | 42 | 49
Cc1ccc(C(=O)NNc2cc(N3CCCCC3)nc(N3CCCCC3)n2)cc1 | – | – | – | –
COc1ccc(C2CC(=O)N(CC(=O)c3ccccc3)c3ccccc3S2)cc1OC (stereo unspecified) | – | – | – | 76
COc1cc(C(=O)COC(=O)c2ccc(Cl)cc2N)cc(OC)c1OC | – | – | – | 52.9
CCOc1ccc(/C=C/C(O)=C2/C(=O)NC3(C)CC2c2ccccc2O3)cc1OC (stereo unspecified) | – | – | – | 48.9
CN(C)C(=S)Nc1cccc(Br)c1 | – | – | – | –
CNC(=O)/C(C#N)=C/c1ccc(-c2ccc(Br)cc2)o1 | – | – | – | –
OC1CCN(c2ncn(-c3ccc(Nc4nccc(-c5cccc(N6CCOCC6)c5)n4)cc3)n2)CC1 | – | – | – | 82
Nc1c(C(=O)Nc2nccs2)sc2nc3c(cc12)CCC3 | – | – | – | 56
CCOC(=O)Cn1c(C(=O)OCC)cc2oc(C)cc21 | – | – | – | –
O=C(c1ccc(N2CCCCCC2)c([N+](=O)[O-])c1)N1CCOCC1 | – | – | – | –
O=C(NC1c2ccccc2-c2ccccc21)c1cccc([N+](=O)[O-])c1 | – | – | – | 54
SMILES | GPR151 activ | MITF primary | FBW7 act | TEAD-YAP block
Cc1c(C(=O)Nc2ccc([N+](=O)[O-])cc2)sc2ncn(Cc3ccccc3Cl)c(=O)c12 | – | – | – | –
O=C(CSCc1c(Cl)cccc1Cl)Nc1ccc2c(c1)C(=O)NC2=O | – | – | – | –
CCOC(=O)/C(C#N)=N/Nc1cc(C(N)=O)ccc1OC | – | – | – | –
Cc1csc(NC(=O)C(Cc2c[nH]c3ccccc23)NC(=O)OC(C)(C)C)n1 (stereo unspecified) | – | – | – | 41
COc1cccc(C(=O)Nc2ccc(Oc3ccc4c(c3)C(=O)NC4=O)cc2)c1 | – | – | – | 51.2
COc1cccc(OCCCCNC2CCCC2)c1 | – | – | – | –
Cn1cccc1CN1CCN(C(=O)c2ccc([N+](=O)[O-])cc2)CC1 | – | – | – | –
COc1cc(Nc2ccnc(NCc3ccc4c(c3)OCO4)n2)cc(OC)c1OC | – | – | – | 35.4
COc1cccc(C(=O)Nc2ccc(N3CCN(C(=O)C(C)C)CC3)cc2)c1 | – | – | – | 45.9
O=C(CCl)NC1(C(F)(F)F)Oc2ccccc2O1 | – | – | – | –
c1cnn(CCCNc2nncc(-c3ccc4c(c3)OCO4)n2)c1 | – | – | – | 85.2
COc1cc(/C=N/NC(=S)Nc2cccc(C(=O)O)c2)ccc1O | – | – | – | 32.3
COc1ccccc1/C=C/C(=O)Nc1ccc2[nH]ncc2c1 | – | – | – | 35
c1cncc(-c2nc3c4ccccc4nc(NCCCN4CCCCCC4)n3n2)c1 | – | – | – | 69.1
